The text below walks through data of PubChem BioAssay (NCATS).

Test [1] can be described thus: Quantitative High-Throughput drug screen in 47 multiple myeloma cell lines against the NCATS MIPE library collection: Karpas620_DSMZ cell viability assay (AID 1918959). Note: nearly all actives have a fitted effect of over 30% in size. In a few lines:
(§1)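 Luminescent ATP measurement with CellTiter-Glo gives viability, scaled between DMSO-only wells (100%) and media-only wells (0%). Cells, 500 per well, faced library compounds for 48 hours at 37C.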

Test [2] in a line: Quantitative High-Throughput drug screen in 47 multiple myeloma cell lines against the NCATS MIPE library collection: KMM1_JCRB cell viability assay (AID 1918960).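 For viability (% of DMSO): 100% = DMSO-treated cells and 0% = medium-only wells.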 Note: nearly all actives have a fitted effect of over 30% in size. The procedure, abridged: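 Luminescence from CellTiter-Glo, taken after 5 min at room temperature, reports cellular ATP as viability. Cells (500 per well) had been treated 48 h at 37 °C with MIPE 4.0 compounds, scaled between DMSO and medium-only controls.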

The nature of test [3]: Quantitative High-Throughput drug screen in 47 multiple myeloma cell lines against the NCATS MIPE library collection: Karpas417_ECACC cell viability assay (AID 1918961). As to conditions: Karpas417 myeloma viability, CellTiter-Glo ATP luminescence, 48 h; viability (% of DMSO): at 45.8 µM (top of the series). In a few lines:
(§2)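 Steps: seed 500 cells per well; pin-transfer MIPE 4.0 library; incubate 48 h at 37C, 5% CO2, humidified; add CellTiter-Glo, 5 min room temperature; read luminescence.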

The nature of test [4]: Quantitative High-Throughput drug screen in 47 multiple myeloma cell lines against the NCATS MIPE library collection: JIM1_ECACC cell viability assay (AID 1918964). The procedure, abridged: (§3)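 Approved and investigational drugs from MIPE 4.0 were added by pin tool to 500 cells per well. After 48 hours at 37C, ATP-based CellTiter-Glo luminescence indicated remaining viability.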

The nature of test [5]: Quantitative High-Throughput drug screen in 47 multiple myeloma cell lines against the NCATS MIPE library collection: H1112_PLB cell viability assay (AID 1918967; note: nearly all actives have a fitted effect of over 30% in size). The procedure, abridged: as §3
A short description of test [6]: Quantitative High-Throughput drug screen in 47 multiple myeloma cell lines against the NCATS MIPE library collection: Karpas25_ECACC cell viability assay (AID 1918968; note: nearly all actives have a fitted effect of over 35% in size). The procedure, abridged: as §3
A short description of test [7]: Quantitative High-Throughput drug screen in 47 multiple myeloma cell lines against the NCATS MIPE library collection: KHM11_PLB cell viability assay (AID 1918962). Note: nearly all actives have a fitted effect of over 35% in size. In a few lines: as §1
Test [8] can be described thus: Quantitative High-Throughput drug screen in 47 multiple myeloma cell lines against the NCATS MIPE library collection: JIM3_ECACC cell viability assay (AID 1918963; note: nearly all actives have a fitted effect of over 35% in size). In a few lines: as §1
Test [9] can be described thus: Quantitative High-Throughput drug screen in 47 multiple myeloma cell lines against the NCATS MIPE library collection: INA6_PLB cell viability assay (AID 1918965; note: nearly all actives have a fitted effect of over 55% in size). The procedure, abridged: as §2
A short description of test [10]: Quantitative High-Throughput drug screen in 47 multiple myeloma cell lines against the NCATS MIPE library collection: JJN3_DSMZ cell viability assay (AID 1918966; note: nearly all actives have a fitted effect of over 50% in size). The procedure, abridged:
as §3

Results filed as inconclusive are left out. Active and inactive are the calls of the source. Calls come from the whole dose curve; as a rule, active = well fitted curve in the direction sought with a large enough effect; inconclusive = small, poorly fitted or top-dose-only effect, or another doubt; inactive = no such curve, though single readings can be large; an effect the other way counts as inactive or inconclusive.
Potency is the fitted concentration of half-maximal effect.

For the compound `Cc1cn([C@H]2C=C[C@@H](CO)O2)c(=O)[nH]c1=O`, the Potency result in [1], in test [2], in test [4] and in test [5] was “inactive” in each case. The Potency is 0.0108 µM (active) in test [3] and 12.1 µM (active) in test [6].

Turning to `Cc1cc(C(C)(C)C)c(O)c(C)c1CC1=NCCN1`, the Potency result in test [1], in test [2], in test [7], in [8], in test [5] and in test [6] was “inactive” throughout.

With `CNCCCC12CCC(c3ccccc31)c1ccccc12`, the Potency was 26.4 µM (active) in test [1]; 20.9 µM (active) in [2]; 26.4 µM (active) in test [7]; 16.6 µM (active) in [9]; 20.9 µM (active) in [10]; 26.4 µM (active) in test [5]. Moreover, in test [6], the Potency is 23.5 µM (active).

Consider `NCCc1cnc[nH]1`, for which, in [1], the Potency was 0.0148 µM (active). Moreover, the Potency entry in test [2], in [9], in test [10], in test [5] and in test [6] was “inactive” throughout.

As to `Cc1cc(C(C)(C)C)cc(C)c1CC1=NCCN1`, the Potency entry in test [1], in test [7], in test [8], in [5] and in test [6] was “inactive” in each case.

Take `CCC1(C)CC(=O)NC1=O` (stereo unspecified): the Potency result in test [1], in test [2], in test [7], in test [8], in test [9] and in test [5] was “inactive” each time. The Potency result in test [6] is “inactive”.

Regarding `CC(C)C(=O)Nc1ccc([N+](=O)[O-])c(C(F)(F)F)c1`, the Potency in test [1] is 1.05 µM (active); in test [2], 18.7 µM (active); in test [7] it was 6.62 µM (active); in test [4], 13.2 µM (active); in [9], 6.62 µM (active); in test [5] it was 3.32 µM (active). The Potency in test [6] was 3.32 µM (active).

Turning to `CC(C)NCC(O)c1ccc(O)c(O)c1` (stereo unspecified), the Potency in test [1] is 14.8 µM (active); in [2], 2.64 µM (active); in test [3] it was 1.48 µM (active); in test [4] it was 13.2 µM (active); in test [10] it was 20.9 µM (active); in test [6] it was 0.0418 µM (active). Further, the Potency result in test [7], in test [8] and in test [5] was “inactive” throughout.

Turning to `CC(CCc1ccc(O)cc1)NCCc1ccc(O)c(O)c1` (stereo unspecified), the Potency in [1] was 13.2 µM (active); in [2] it was 29.6 µM (active); in test [9], 18.7 µM (active); in [10], 14.8 µM (active); in [6] it was 18.7 µM (active).

In the case of `COc1ccc(C2CNC(=O)C2)cc1OC1CCCC1` (stereo unspecified), the Potency result in [1], in test [3], in [8], in [4] and in test [5] was “inactive” throughout.

In the case of `NS(=O)(=O)c1cc2c(cc1Cl)NCNS2(=O)=O`, the Potency entry in [1], in [2] and in [9] was “inactive” in each case. The Potency is 0.0066 µM (active) in test [3], 7.43 µM (active) in test [10] and 9.35 µM (active) in test [5].

`Cc1cnc(C(=O)NCCc2ccc(S(=O)(=O)NC(=O)NC3CCCCC3)cc2)cn1`: the Potency result in test [1] and in test [3] was “inactive” in each case. In test [2], the Potency is 18.7 µM (active).

As to `CC(C)NCC(O)COc1ccc(CCOCC2CC2)cc1` (stereo unspecified), the Potency result in [1], in [2], in [3], in test [7], in [8] and in test [4] was “inactive” throughout. In addition, the Potency entry in test [9], in test [5] and in test [6] was “inactive” throughout.

Consider `CC[N+](CC)(CC)CCOc1cccc(OCC[N+](CC)(CC)CC)c1OCC[N+](CC)(CC)CC`, for which the Potency result in test [2], in [8], in [4], in test [10], in [5] and in test [6] was “inactive” throughout.

In the case of `Cn1c(=O)c2[nH]cnc2n(C)c1=O`, the Potency entry in test [2], in [7], in test [9], in test [5] and in [6] was “inactive” each time.

With `O=C(C1CCCCC1)N1CC(=O)N2CCc3ccccc3C2C1` (stereo unspecified), the Potency result in [2], in test [7], in [5] and in test [6] was “inactive” throughout.

Consider `O=C(c1ccc(F)cc1)C1CCN(CCn2c(=O)[nH]c3ccccc3c2=O)CC1`, for which the Potency result in test [2], in test [7], in [8], in test [4] and in test [5] was “inactive” each time. The Potency in test [9] is 20.9 µM (active).

Take `Cc1cn([C@H]2C[C@H](N=[N+]=[N-])[C@@H](CO)O2)c(=O)[nH]c1=O`: the Potency result in [2] and in test [4] was “inactive” each time. For the same compound, the viability (% of DMSO) in [3] is 84.8% (active). For the same compound, the Potency in test [8] was 26.4 µM (active); in test [10], 5.26 µM (active); in test [5], 23.5 µM (active); in test [6], 26.4 µM (active).

As to `COc1cc2nc(N(C)CCCNC(=O)C3CCCO3)nc(N)c2cc1OC` (stereo unspecified), the Potency result in test [2], in test [7], in [8], in test [5] and in [6] was “inactive” each time.

Take `CC(C)(C)C(=O)Oc1ccc(S(=O)(=O)Nc2ccccc2C(=O)NCC(=O)O)cc1`: the Potency entry in test [1], in test [8] and in test [4] was “inactive” in each case. In addition, the Potency in [5] is 18.7 µM (active).

For `CN(C)CCC=C1c2ccccc2C=Cc2ccccc21`, the Potency result in test [2] and in test [7] was “inactive” each time. The Potency in test [10] was 18.7 µM (active); in [6], 1.66 µM (active).

Take `Cn1c(=O)c2c(ncn2C)n(C)c1=O`: the Potency result in test [2], in test [7], in [9], in test [10] and in [5] was “inactive” throughout.

As for `CN(C)c1nc(N(C)C)nc(N(C)C)n1`, the Potency entry in test [2], in test [3], in test [7], in [8], in [5] and in test [6] was “inactive” throughout.

With `O=C1c2c(O)ccc(O)c2C(=O)c2c(NCCNCCO)ccc(NCCNCCO)c21`, the Potency in test [2] was 4.18 µM (active); in [3] it was 16.6 µM (active); in test [7], 0.833 µM (active); in test [4] it was 1.66 µM (active); in test [9], 0.0526 µM (active); in [10], 4.18 µM (active). Moreover, the Potency in [5] was 0.332 µM (active); in test [6] it was 0.296 µM (active).
